Measurements from PubChem BioAssay AID1159580 (chemical genetic matrix, 2015).
The whole screen tested about 5,500 compounds, of which about 2,000 (36%) were called active. About 18% were inconclusive and are not listed. Cut-off read from the data, not from the text of the source: active = normalized growth mostly below about 0.91 (no sharp cut-off); inconclusive = no clear call, values can overlap the other calls; inactive = mostly above about 0.92. Some of the results follow.

Experiment: chemical genetic growth profiling, strain panel (AID 1159580);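 note: tested at 20 µM; growth read once vehicle control cultures reached saturation at 30 °C; 1 = growth at the plate median or of vehicle wells; lower values mean less growth of the strain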
Conditions: growth OD

Measured: normalized growth

N#Cc1ccc2c(c1)N(CCCN1CCC(O)CC1)c1ccccc1S2
inactive: S. cerevisiae deletion strains, locus YJR075W, strain HOC1, stronger effect = lower value 1.03 | S. cerevisiae deletion strains, locus YKL009W, strain mrt4, stronger effect = lower value 1.01 | S. cerevisiae deletion strains, locus YKL068W, stronger effect = lower value 1.01 | S. cerevisiae deletion strains, locus YKL085W, strain MDH1 (second series), stronger effect = lower value 1.04 | S. cerevisiae deletion strains, locus YKL085W, strain MDH1, stronger effect = lower value 1.04 | S. cerevisiae deletion strains, locus YKL160W, strain elf1, stronger effect = lower value 0.998 | S. cerevisiae deletion strains, locus YKL190W, strain CNB1, stronger effect = lower value 1.01 | S. cerevisiae deletion strains, locus YKR001C, strain vps1, stronger effect = lower value 1.02 | S. cerevisiae deletion strains, locus YKR026C, strain gcn3, stronger effect = lower value 0.995 | S. cerevisiae deletion strains, locus YKR091W, strain srl3, stronger effect = lower value 0.995 | S. cerevisiae deletion strains, locus YLL001W, strain dnm1, stronger effect = lower value 0.996 | S. cerevisiae deletion strains, locus YLL026W, stronger effect = lower value 0.987 | S. cerevisiae deletion strains, locus YLL041C, strain sdh2, stronger effect = lower value 0.996 | S. cerevisiae deletion strains, locus YLR027C, strain aat2, stronger effect = lower value 0.992 | S. cerevisiae deletion strains, locus YLR039C, strain RIC1, stronger effect = lower value 1.08 | S. cerevisiae deletion strains, locus YLR058C, strain SHM2, stronger effect = lower value 1.01 | S. cerevisiae deletion strains, locus YLR102C, strain apc9, stronger effect = lower value 1.02 | S. cerevisiae deletion strains, locus YLR113W, strain HOG1, stronger effect = lower value 1.05 | S. cerevisiae deletion strains, locus YLR221C, strain rsa3, stronger effect = lower value 0.995 | S. cerevisiae deletion strains, locus YLR258W, strain gsy2, stronger effect = lower value 0.977 | S. cerevisiae deletion strains, locus YLR262C, strain YPT6 (second series), stronger effect = lower value 1.02 | S. cerevisiae deletion strains, locus YLR262C, strain YPT6, stronger effect = lower value 1.07 | S. cerevisiae deletion strains, locus YLR268W, strain sec22, stronger effect = lower value 1.01 | S. cerevisiae deletion strains, locus YLR320W, strain mms22, stronger effect = lower value 0.959 | S. cerevisiae deletion strains, locus YLR330W, strain CHS5, stronger effect = lower value 1 | S. cerevisiae deletion strains, locus YLR342W, strain FKS1 (second series), stronger effect = lower value 0.989 | S. cerevisiae deletion strains, locus YLR342W, strain FKS1, stronger effect = lower value 0.992 | S. cerevisiae deletion strains, locus YLR357W, strain rsc2, stronger effect = lower value 0.969 | S. cerevisiae deletion strains, locus YLR370C, strain arc18, stronger effect = lower value 0.994 | S. cerevisiae deletion strains, locus YLR371W, strain rom2, stronger effect = lower value 1.02 | S. cerevisiae deletion strains, locus YLR384C, strain iki3, stronger effect = lower value 0.986 | S. cerevisiae deletion strains, locus YLR418C, strain cdc73, stronger effect = lower value 1 | S. cerevisiae deletion strains, locus YML016C, strain PPZ1, stronger effect = lower value 1.01 | S. cerevisiae deletion strains, locus YML032C, strain rad52, stronger effect = lower value 1.01 | S. cerevisiae deletion strains, locus YML120C, strain ndi1, stronger effect = lower value 0.994 | S. cerevisiae deletion strains, locus YML124C, strain tub3, stronger effect = lower value 1.02 | S. cerevisiae deletion strains, locus YMR058W, strain fet3, stronger effect = lower value 0.999 | S. cerevisiae deletion strains, locus YMR078C, strain ctf18, stronger effect = lower value 1.02 | S. cerevisiae deletion strains, locus YMR125W, strain sto1, stronger effect = lower value 0.966 | S. cerevisiae deletion strains, locus YMR129W, stronger effect = lower value 0.997 | S. cerevisiae deletion strains, locus YMR205C, strain PFK2, stronger effect = lower value 0.935 | S. cerevisiae deletion strains, locus YMR223W, strain ubp8, stronger effect = lower value 1.01 | S. cerevisiae deletion strains, locus YMR231W, strain pep5, stronger effect = lower value 1 | S. cerevisiae deletion strains, locus YMR263W, strain SAP30, stronger effect = lower value 1.02 | S. cerevisiae deletion strains, locus YMR307W, strain GAS1, stronger effect = lower value 1.04 | S. cerevisiae deletion strains, locus YNL067W, strain RPL9B, stronger effect = lower value 1.01 | S. cerevisiae deletion strains, locus YNL071W, strain lat1, stronger effect = lower value 0.96 | S. cerevisiae deletion strains, locus YNL128W, strain TEP1, stronger effect = lower value 1.01 | S. cerevisiae deletion strains, locus YNL153C, strain GIM3, stronger effect = lower value 1 | S. cerevisiae deletion strains, locus YNL183C, strain NPR1, stronger effect = lower value 0.983 | S. cerevisiae deletion strains, locus YNL209W, strain ssb2, stronger effect = lower value 0.993 | S. cerevisiae deletion strains, locus YNL233W, strain BNI4, stronger effect = lower value 0.998 | S. cerevisiae deletion strains, locus YNL248C, strain rpa49, stronger effect = lower value 0.997 | S. cerevisiae deletion strains, locus YNL250W, strain rad50, stronger effect = lower value 1.04 | S. cerevisiae deletion strains, locus YNL271C, strain bni1, stronger effect = lower value 1.03 | S. cerevisiae deletion strains, locus YNL298W, strain CLA4, stronger effect = lower value 1.02 | S. cerevisiae deletion strains, locus YNL307C, strain MCK1, stronger effect = lower value 1 | S. cerevisiae deletion strains, locus YNL322C, strain KRE1 (second series), stronger effect = lower value 0.995 | S. cerevisiae deletion strains, locus YNL322C, strain KRE1, stronger effect = lower value 1.01 | S. cerevisiae deletion strains, locus YNR049C, strain mso1, stronger effect = lower value 0.991 | S. cerevisiae deletion strains, locus YNR052C, strain pop2, stronger effect = lower value 1.02 | S. cerevisiae deletion strains, locus YOL006C, strain TOP1, stronger effect = lower value 1.01 | S. cerevisiae deletion strains, locus YOL012C, strain htz1 0.994 | S. cerevisiae deletion strains, locus YOL147C, strain pex11, stronger effect = lower value 1.02 | S. cerevisiae deletion strains, locus YOR001W, strain rrp6, stronger effect = lower value 0.981 | S. cerevisiae deletion strains, locus YOR061W, strain CKA2, stronger effect = lower value 1.01 | S. cerevisiae deletion strains, locus YOR069W, strain VPS5, stronger effect = lower value 1.01 | S. cerevisiae deletion strains, locus YOR070C, strain gyp1, stronger effect = lower value 1.04 | S. cerevisiae deletion strains, locus YOR080W, strain dia2, stronger effect = lower value 0.987 | S. cerevisiae deletion strains, locus YOR083W, strain WHI5, stronger effect = lower value 1 | S. cerevisiae deletion strains, locus YOR106W, strain vam3, stronger effect = lower value 1 | S. cerevisiae deletion strains, locus YOR136W, strain idh2, stronger effect = lower value 1.03 | S. cerevisiae deletion strains, locus YOR144C, strain elg1, stronger effect = lower value 1.02 | S. cerevisiae deletion strains, locus YOR184W, strain ser1, stronger effect = lower value 1.03 | S. cerevisiae deletion strains, locus YOR231W, strain MKK1, stronger effect = lower value 1.08 | S. cerevisiae deletion strains, locus YOR265W, strain rbl2, stronger effect = lower value 0.98 | S. cerevisiae deletion strains, locus YOR270C, strain vph1, stronger effect = lower value 1.02 | S. cerevisiae deletion strains, locus YOR290C, strain snf2, stronger effect = lower value 0.973 | S. cerevisiae deletion strains, locus YOR316C, strain cot1, stronger effect = lower value 1.01 | S. cerevisiae deletion strains, locus YPL051W, strain arl3, stronger effect = lower value 1 | S. cerevisiae deletion strains, locus YPL055C, strain LGE1, stronger effect = lower value 1.02 | S. cerevisiae deletion strains, locus YPL078C, strain atp4, stronger effect = lower value 1 | S. cerevisiae deletion strains, locus YPL106C, strain sse1, stronger effect = lower value 0.963 | S. cerevisiae deletion strains, locus YPL240C, strain hsp82, stronger effect = lower value 1.01 | S. cerevisiae deletion strains, locus YPL241C, strain CIN2, stronger effect = lower value 1 | S. cerevisiae deletion strains, locus YPL256C, strain CLN2, stronger effect = lower value 1.07 | S. cerevisiae deletion strains, locus YPR119W, strain clb2, stronger effect = lower value 1.02 | S. cerevisiae deletion strains, locus YPR141C, strain kar3, stronger effect = lower value 1.02 | S. cerevisiae deletion strains, locus YPR163C, strain tif3, stronger effect = lower value 1.03 | S. cerevisiae deletion strains, locus YPR167C, strain met16, stronger effect = lower value 1.02 | S. cerevisiae deletion strains, strain wtn01, stronger effect = lower value 1.01 | S. cerevisiae strains, strain wild type, stronger effect = lower value 1.01
